High-throughput results as filed in PubChem.
JMJD2A Tudor inh = inhibitors of human JMJD2A Tudor domain; AlphaScreen JMJD2A-Tudor / H3K4me3 peptide binding; Potency, µM (doses to about 114 µM), for inactives: at the top dose activity change, negative = inhibition, actives largely listed as inhibitors; actives 4.4% (n = 390,000); O75164; AID 504339; note: % is set by controls: 0 for no effect and ±100 for the full control effect; nearly all actives have a fitted effect of over 50% in size
VDR inh = inhibitors of human vitamin D receptor; Potency, µM, inactives show max response, negative = inhibition, usual class: inhibitors; AID 504847; P11473; actives 0.93% (n = 400,000); VDR-SRC2-3 peptide fluorescence polarization, 2 h; note: % is set by controls: 0 for no effect and ±100 for the full control effect
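After 23 nl compound addition and a short centrifugation, plates sat for 2 hours at ambient temperature; polarization of fluorescence then indicated loss of VDR binding to peptide SRC2-3.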
HP1b binding inh = blocks HP1-beta chromodomain binding to methylated histone tails; P83916; AlphaScreen HP1-beta / biotin-H3K9me3 peptide binding; Potency, µM (top dose mostly 114 µM), inactives show at the highest dose activity change, negative = inhibition, actives largely listed as inhibitors; actives 0.56% (n = 390,000); AID 540317; note: nearly all actives have a fitted effect of over 70% in size
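HP1-beta protein (50 nM final) preincubated 30 min at room temperature with biotinylated H3(1-18)K9me3 peptide (50 nM) in PBS pH 7.4, 0.01% Tween-20, then compound added for 30 min. AlphaScreen streptavidin donor/nickel chelate acceptor beads (10 ug/mL final), 30 min dark, luminescence read.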
PLK1 PBD inh = inhibitors of human PLK1 polo-box domain binding. actives 2.8% (n = 360,000). Plk1 PBD binding of FITC phosphopeptide, fluorescence polarization. Potency, µM, without a hit: max response, negative = inhibition, hits mostly inhibitors. P53350; note: series mostly up to about 57 µM; % is set by controls: 0 for no effect and ±100 for the full control effect; nearly all actives have a fitted effect of over 65% in size
Target sequence (P53350 whole entry, looked up, the tested form may be a part): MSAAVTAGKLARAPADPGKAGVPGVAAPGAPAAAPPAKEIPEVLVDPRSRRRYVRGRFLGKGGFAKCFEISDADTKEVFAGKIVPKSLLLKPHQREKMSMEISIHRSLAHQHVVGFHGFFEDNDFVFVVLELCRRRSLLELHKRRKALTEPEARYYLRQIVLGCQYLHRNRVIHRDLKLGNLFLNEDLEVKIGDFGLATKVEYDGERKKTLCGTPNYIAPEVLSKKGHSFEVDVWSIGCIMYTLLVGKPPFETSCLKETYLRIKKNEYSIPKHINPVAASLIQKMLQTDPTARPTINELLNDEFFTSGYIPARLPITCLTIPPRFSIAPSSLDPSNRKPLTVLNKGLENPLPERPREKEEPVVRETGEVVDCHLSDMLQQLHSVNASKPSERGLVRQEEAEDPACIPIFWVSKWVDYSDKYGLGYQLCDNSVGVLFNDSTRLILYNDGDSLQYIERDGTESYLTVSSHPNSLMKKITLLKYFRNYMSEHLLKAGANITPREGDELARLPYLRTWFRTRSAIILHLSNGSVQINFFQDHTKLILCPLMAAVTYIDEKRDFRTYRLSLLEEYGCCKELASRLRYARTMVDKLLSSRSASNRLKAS
G9a block = blocks human histone lysine methyltransferase G9a | actives 8.8% (n = 350,000) | Potency, µM (highest dose often 102 µM), for the others: top-dose activity, negative = inhibition, actives largely listed as inhibitors | Q96KQ7 | G9a H3K9 monomethylation, AlphaScreen, 2 h; note: % is set by controls: 0 for no effect and ±100 for the full control effect; nearly all actives have a fitted effect of over 75% in size
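AlphaScreen read-out: biotin-H3K9 peptide (500 nM) methylation by 20 nM enzyme with 20 uM SAM, 2 h at room temperature after 15 min compound preincubation; anti-monomethyl H3K9 antibody plus donor/acceptor beads, 10 min dark.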
BAZ2B inh = BAZ2B (human) inhibition; Q9UIF8; AlphaScreen BAZ2B-H3K14Ac peptide displacement; Potency, µM (series often up to 114 µM), for the others: at the highest dose activity change, negative = inhibition, most hits filed as inhibitors; actives 4.4% (n = 360,000); note: % is set by controls: 0 for no effect and ±100 for the full control effect; nearly all actives have a fitted effect of over 60% in size
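Compounds, titrated to a top concentration of 110 uM, were incubated 30 min at room temperature with preformed BAZ2B/acetyl-K14 H3 peptide complex (50 nM each). Proximity signal was measured by AlphaScreen after 20 min with beads.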
* hit, by the source's call; ? = inconclusive; / = no result given; [ ] = remark or other dose. Rows were chosen to be rich in hits. Some 11% of all compounds tested hit in one or more screens of this group. Calls come from the whole dose curve; as a rule, active = well fitted curve in the direction sought with a large enough effect; inconclusive = small, poorly fitted or top-dose-only effect, or another doubt; inactive = no such curve, though single readings can be large; an effect the other way counts as inactive or inconclusive. Potency is the fitted concentration of half-maximal effect.

SMILES	JMJD2A Tudor inh	VDR inh	HP1b binding inh	PLK1 PBD inh	G9a block	BAZ2B inh
O=C(NC(=S)Nc1ccc(N2CCCCC2)cc1)c1ccco1	39.8µM*	-2.7%	15.8µM*	-2.8%	?	44.7µM*
COc1ccc([C@@H]2[C@@H]3C(=O)N(C(C)(C)C)C(=O)[C@@H]3[C@]3(CC(C)C)C(=O)N(c4cccc(Br)c4)C(=O)N23)cc1	-16.6%	-9.2%	34.7%	-11.5%	/	-1.3%
CC(=O)c1cccc(N(C(=O)CNC(=O)c2cccs2)C(C(=O)NCC2CCCO2)c2ccccc2)c1 (stereo not drawn)	-15.7%	-2.8%	-13.9%	-6.4%	26.4%	-0.9%
C#CCOCCOCCOCCNc1nc(N2CCN(C(=O)[C@H](CCC(=O)O)n3cc([C@@H](N)CC(N)=O)nn3)CC2)nc(N2CCN(C(=O)[C@H](CCC(=O)O)n3cc([C@@H](N)CC(N)=O)nn3)CC2)n1	20µM*	-12.0%	41.8%	-7.0%	/	/
CCCCCc1c2c(cc(O)c1C(=O)O)OC(=O)c1c(cc(OC)cc1C(=O)CCCC)O2	-30.6%	79.4µM*	22.0%	26.7µM*	-11.9%[59 µM]	79.4µM*
Cc1cc(-c2n[nH]c(=S)n2/N=C/c2c[nH]c3ccccc23)n[nH]1	10µM*	8.8%	10.9%	-4.1%	0.794µM*	-22.3%
COc1ccc(F)cc1-c1cc(NC(C)=O)c2ncc(-c3cccc(C(F)(F)F)c3)n2c1	/	/	/	1.2%	/	/
CCN1C(=O)/C(=C\c2ccncc2)SC1=S	?	?	-25.1%[57 µM]	-21.2%	-4.3%[12.7 µM]	?
O=C(NCC(=O)N(Cc1cccs1)C(C(=O)NC1CCCC1)c1ccncc1)c1ccco1 (stereo not drawn)	0.6%	6.5%	26.6%	-7.4%	?	?
COc1ccc(OCC(=O)Nc2nnc(S(=O)(=O)N3CCCCCC3)s2)cc1	-9.9%	-5.4%	43.0%	-3.5%	-21.3%[59 µM]	-8.2%
O=C(COCc1cc(-c2cccs2)on1)N1CCN(c2cccc(Cl)c2)CC1	-18.5%	9.4%	27.0%	/	-21.3%[59 µM]	-8.0%
CCN1CCN(C(=O)CSc2nc(N)cc(N)n2)CC1	-14.3%	-14.4%	37.1%	-9.5%	44.7µM*	-9.2%
COC(=O)[C@@]1(Cc2ccc(OC)cc2)[C@H]2c3cc(C(=O)N(C)C)n(Cc4c(CO)[nH]cc(C)c4=O)c3C[C@H]2CN1C(=O)c1ccccc1	-21.1%	-4.5%	21.4%	10.6%	/	/
CCN1CCN(CC(O)COC(c2ccccc2)c2ccccc2C)CC1 (stereo not drawn)	5.62µM*	3.4%	?	-9.3%	3.16µM*	22.4µM*
O=C(O)CC1(CC(=O)Nc2cc3ccccc3cn2)CCCCC1	-4.6%	-1.0%	31.1%	-1.4%	89.1µM*	-29.1%
Cc1cc(F)ccc1S(=O)(=O)N1CCCOC1CNC(=O)C(=O)NC1CC1 (stereo not drawn)	-11.0%	1.0%	5.4%	3.3%	/	-4.3%
Cc1cc(/C=N/NC(=O)C(O)(c2ccccc2)c2ccccc2)c(C)n1-c1cccc(C(=O)O)c1	?	2.3%	-4.1%	-20.8%	39.8µM*	56.2µM*
CCC(C)NC(=O)Cn1c(=O)n(-c2ccc(C)c(C)c2)c(=O)c2c(C)c(C(=O)N(CC)CC)sc21 (stereo not drawn)	?	-7.2%	21.2%	/	1.9%[59 µM]	2.0%
CC1=NN(c2ccc(C(=O)OC(C)C)cc2)C(=O)/C1=C\C=C\c1ccco1	17.8µM*	0.5%	?	-15.1%	4.47µM*	3.98µM*
COc1ccc(Nc2ccc([N+](=O)[O-])cc2[N+](=O)[O-])cc1	50.1µM*	-11.1%	?	-16.7%	12.6µM*	25.1µM*
Cc1cc(C)c(NC(=O)CN(CC(=O)O)CC(=O)O)c(C)c1Br	/	9.5%	/	/	3.7%[2.33 µM]	/
CCOc1ncccc1C(=O)N1CCN(c2cc(Cl)ccc2C)CC1	50.1µM*	16.5%	-22.9%	21.2µM*	7.5%	-9.0%
CCN1C(=O)/C(=C/c2nc3ccccc3c(=O)n2-c2ccccc2)c2ccccc21	?	?	2.8%	-13.3%	2.7%[59 µM]	3.3%
CCCCC(O)C(=O)Nc1cc(C(F)(F)F)ccc1Cl (stereo not drawn)	0.0%	/	/	/	/	/
CCN(CC)C(=O)c1sc(NC(=O)c2ccc(Br)o2)c(C(=O)OC)c1C	-9.6%	-11.8%	18.7%	2.3%	12.7%	0.4%
SMILES	JMJD2A Tudor inh	VDR inh	HP1b binding inh	PLK1 PBD inh	G9a block	BAZ2B inh
CCOC(=O)c1ccccc1NC(=O)Cn1ccn2nc(-c3ccc(OCC)cc3)cc2c1=O	-6.0%	9.8%	39.0%	/	15.4%[59 µM]	-5.9%
CCn1c(O)c(/C=C2\C=Nc3ccccc32)sc1=Nc1ccccc1	-23.9%	12.2%	1.2%	-11.3%	33.8%	-30.8%[57.1 µM]
C[C@H]1CN([C@@H](C)CO)C(=O)CCCn2nncc2CO[C@@H]1CN(C)Cc1ccccc1	/	/	/	-2.7%	/	/
O=C1CCN(C(=O)Nc2ccccc2Cl)N1	?	-0.9%	1.7%	-6.9%	10µM*	1.7%
COc1ccc(C(C[N+](=O)[O-])c2c(C)[nH]n(-c3ccccc3)c2=O)cc1 (stereo not drawn)	89.1µM*	?	?	23.8µM*	9.4%[2.33 µM]	-22.6%
Cc1cc(C)cc(C(=O)NCC(=O)OCC(=O)N2CCN(S(=O)(=O)c3ccc4ccccc4c3)CC2)c1	-30.1%	4.5%	-0.6%	-3.7%	3.5%[59 µM]	-2.7%
CCN(CC(=O)Nc1c(F)cccc1F)C(=O)Cc1ccc2c(c1)CCC2	-8.9%	6.5%	?	16.8µM*	10µM*	-5.5%
O=C(/C=C/c1ccccc1Cl)Nc1ccc2c(c1)C(=O)NC2=O	?	-1.7%	?	?	25.1µM*	70.8µM*
CCNc1nc(Cl)nc(NCc2ccccc2)n1	-9.0%	-0.2%	36.9%	-6.8%	68.7%[59 µM]	-7.7%
O=C(NC(=S)Nc1cc(-c2nc3ccccc3[nH]2)ccc1Cl)c1ccc2c(c1)OCO2	-13.7%	-16.7%	-19.0%	23.8µM*	44.7µM*	1.0%
CNC[C@@H]1OCc2ccccc2-c2c(n(C)c3ccccc23)C(=O)N([C@H](C)CO)C[C@@H]1C	/	/	/	-12.1%	/	/
O=C(OCC#CCNc1nnc(-c2cccc3ccccc23)o1)c1cccs1	/	/	/	/	1.5%[12.7 µM]	-28.7%
COc1ccccc1NC1=C(Cl)C(=O)N(c2ccccc2)C1=O	?	-3.8%	-27.6%	0.1%	44.7µM*	?
COc1ccc(NC(=O)CN(C)CC(=O)Nc2sc3c(c2C(N)=O)CCC3)cc1	-29.7%	-3.3%	7.3%	?	50.1µM*	-4.3%
Cc1cccc(/C=C(\C(=O)C(=O)O)c2ccc3ccccc3n2)c1	-10.2%	-13.3%	63.2%	-10.4%	?	/
Cc1ccc(NC(=O)c2cc(-c3ccc(C)o3)nc3ccccc23)cc1	79.4µM*	-17.2%	-15.1%	?	10µM*	-4.2%
Clc1cccc(Cl)c1CNC1CCCC1	-11.7%	15.3%	29.1%	2.9%	?	10.6%
